Screening results deposited in PubChem by The Scripps Research Institute Molecular Screening Center.
Shown are actives, neighbours in structure and some others; about 4.1% of the full set was active somewhere.
hcDAF12 agonist: H. contortus DAF-12 nuclear receptor activators, primary screen, cell-based, luminescence, HEK293, lit1-tk-luc reporter. activation, % at 6.8 µM. HEK293 hcDAF-12 lit1-tk-luc reporter; 0% DMSO, 100% Δ7-dafachronic acid. 370,000 compounds, 1.4% hits;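 active = activation above the mean of all tested compounds plus 3 SD, cut at about 5.5% in these data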
DAX1 inh-1: DAX1 (NR0B1) inhibitors, primary screen, cell-based, HEK293, Gal4-DAX1, luciferase luminescence. HEK293 Gal4-DAX1 luciferase reporter. Nuclear receptor subfamily 0 group B member 1 (Homo sapiens), P51843. 340,000 compounds, 0.99% hits. AID 504766, 2011. inhibition, % at 6.75 µM;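 active = inhibition above the mean over all tested compounds plus 3 SD, cut at about 4.2% in these data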;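 note: inhibition shows as a rise in luminescence from relieved DAX1 repression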
Target sequence (P51843 207-470 limits assumed): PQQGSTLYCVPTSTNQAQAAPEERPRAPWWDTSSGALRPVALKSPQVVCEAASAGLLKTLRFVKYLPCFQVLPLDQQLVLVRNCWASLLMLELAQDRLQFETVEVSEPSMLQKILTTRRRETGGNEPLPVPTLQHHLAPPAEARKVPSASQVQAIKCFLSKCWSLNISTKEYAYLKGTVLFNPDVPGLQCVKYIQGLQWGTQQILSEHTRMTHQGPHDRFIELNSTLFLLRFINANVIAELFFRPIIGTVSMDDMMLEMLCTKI
hgDAF12 agonist: H. glycines DAF-12 receptor agonists, primary screen, cell-based, luminescence, HEK293, GAL4 fusion, UAS-luciferase; HEK293 GAL4-hgDAF12 UAS-luciferase reporter, agonist luminescence; normalized to butyrate control; activation, % at 6.8 µM; 370,000 compounds, 1.8% hits; AID 687014, 2013;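 active = activation above a cutoff set at the mean of all screened compounds plus 3 SD, cut at about 10% in these data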
DAX1 inh-2: DAX1 (NR0B1) inhibitors on StAR promoter, primary screen, cell-based, luminescence, SF-1 (NR5A1), full-length DAX-1 | HEK293T StAR-luciferase reporter, SF-1/DAX-1 repression relief | inhibition, % at 6.8 µM | 370,000 compounds, 1.1% hits;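 active = inhibition above the mean over all tested compounds plus 3 SD, cut at about 3.6% in these data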;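 note: higher inhibition means more luminescence from relief of DAX-1 repression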
ssDAF-12 act: S. stercoralis DAF-12 nuclear receptor activators, primary screen, cell-based, luminescence, HEK293, GRIP1 co-expression, lit1-tk-luc; Nuclear hormone receptor DAF-12 (Strongyloides stercoralis); HEK293 ssDAF-12/GRIP1 lit1-tk-luc reporter; % of 3 µM dafachronic acid response; activation, % at 6.8 µM; 370,000 compounds, 1% hits; AID 652126, 2013;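 active = activation above the mean over all tested compounds plus 3 SD, cut at about 0.9% in these data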
A number is an active result; - = inactive; . = no result given.

SMILES	hcDAF12 agonist	DAX1 inh-1	hgDAF12 agonist	DAX1 inh-2	ssDAF-12 act
O=C(CCCCCNC(=O)N1CCn2c1nc1ccccc12)NCCc1ccccc1	-	-	-	-	-
COc1cccc(C2c3[nH]c4ccccc4c3C[C@H]3C(=O)N(c4ccccc4C(=O)N4CCC[C@H]4C(=O)O)C(=O)N23)c1 (stereo partly specified)	-	-	-	-	-
O=C(Cn1cnc2ccccc2c1=O)N1CCN(S(=O)(=O)c2ccc(F)cc2)CC1	-	-	-	3.6	-
c1ccc(-c2noc(-c3cccnc3)n2)cc1	-	-	-	3.6	-
COc1cc(C2=NOC(C(=O)NCc3ccco3)C2)cc(OC)c1OC (stereo unspecified)	-	-	-	-	-
Cc1ccc(Cn2ncc3c(NCCN(C)C)ncnc32)cc1	-	-	-	-	-
O=C(NCCNCc1ccc(F)cc1)c1ccco1	-	-	-	-	-
O=C(N/N=C1\CCCc2oc(C(=O)O)cc21)c1ccccc1	-	-	10.8	-	1.7
CS(=O)(=O)N1CCCC(C(=O)Nc2ccccc2)C1 (stereo unspecified)	-	-	-	-	-
Cn1cc(CCNC(=O)CCc2nnc(CCCCc3ccccc3)o2)cn1	-	-	12	-	-
CC(CN1CCCCC1)OC(=O)c1ccc2c(c1)OCCO2 (stereo unspecified)	-	-	-	-	-
CC(C)C(C)(C#N)NC(=O)CSc1nnc(-c2ccncc2)n1Cc1ccccc1 (stereo unspecified)	-	-	-	-	-
COc1cccc(OCc2cc(C(=O)N3CCCC3c3ccccn3)no2)c1 (stereo unspecified)	-	-	12	-	-
O=C(Nc1cc(C(F)(F)F)ccc1N1CCOCC1)c1cccs1	-	4.6	-	-	-
COc1ccc(NC(=O)O/N=C/c2c(C)nn(C(C)(C)C)c2C)cc1	-	6.3	-	-	-
COCCN(C(=O)CSc1cc(C)c2ccccc2n1)c1c(N)n(CC(C)C)c(=O)[nH]c1=O	-	-	-	-	-
CC(=O)N1CCc2cc(NC(=O)c3ccc(C)cc3)ccc21	-	-	10.6	-	-
CCCn1c2c(c(O)c(C(=O)Nc3nc4ccccc4s3)c1=O)CCCC2	6.0	-	-	-	-
Cc1nc(-c2ccncc2)nc(NCCNc2ccc(C(F)(F)F)cn2)c1Cl	-	9.1	-	-	-
O=C(NNc1nc2cc3c(cc2s1)OCCO3)c1ccccc1	-	-	-	-	-
COC(=O)[C@H]1C[C@@]2(C#N)c3ccccc3N(C(=O)OC(C)(C)C)[C@H]2N1C(=O)OC(C)(C)C	-	.	-	-	-
Fc1ccc(-c2nc3c4ccccc4ccn3c2Cc2cccc(Cl)c2)cc1	5.9	.	-	-	-
COc1ccccc1NC(=O)Cc1cccc2ccccc12	-	-	-	-	-
CC(=S)/C=C1\Sc2ccccc2N1C	-	-	-	-	-
CCCC[C@H]1C2CC(OC(=O)Nc3ccc(Cl)cc3)C(C2)[C@H]2CCCCN21 (stereo partly specified)	-	.	-	-	-
SMILES	hcDAF12 agonist	DAX1 inh-1	hgDAF12 agonist	DAX1 inh-2	ssDAF-12 act
COCCNC(=O)C(c1ccc(Cl)cc1)N(Cc1ccco1)C(=O)CCC(=O)Nc1ccccn1 (stereo unspecified)	-	8.8	-	-	-
Cc1nc2ccc(S(=O)(=O)NCC(=O)N(C)Cc3ccccc3Cl)cc2s1	-	.	-	-	-
O=C(NCSc1ccncn1)c1ccccc1	-	4.9	-	-	-
O=C(c1cccnc1)N(Cc1ccccc1)C(c1ccccc1)c1nc2ccccc2[nH]1 (stereo unspecified)	-	.	-	-	-
O=C(NC(=S)Nc1ccc2cn[nH]c2c1)c1ccccc1	-	-	12	3.6	-
CN(Cc1cccnc1)C(=O)c1cc(COc2ccc3c(c2)CCCC3)on1	-	-	-	-	-
C=CCN1C(=O)[C@@H](CC(=O)NCC23CC4CC(CC(C4)C2)C3)[C@]2(C(=O)OCC)CCCCC/C=C/12	-	.	-	-	-
Cc1ccc(CNC(=O)CCCOc2cc(=O)n(C)c3ccccc23)o1	-	6.4	-	-	-
Clc1cnc(N/N=C/c2cccs2)c(Cl)c1	-	-	-	-	1.0
N#Cc1ccccc1Sc1ccccc1N	.	-	.	.	.
Cc1ccccc1CC(=O)Nc1nnc(-c2cccnc2)s1	-	.	-	-	-
COC(=O)[C@]12C[C@H](CC(=O)NCC3CCCCC3)C(=O)N(Cc3cccc4ccccc34)C1=C[C@H](C(C)C)O[C@@H]2C1CC1	-	.	-	-	-
CC1=C(C(=O)Nc2ccccn2)C(c2ccccc2Cl)NC(=S)N1 (stereo unspecified)	-	-	11.3	-	-
Cc1cc(OCC(=O)N(C)Cc2ccccc2)ccc1Cl	-	-	-	-	1.6
CC1(C)Cc2nc3[nH]c(=S)[nH]c(=O)c3cc2CO1	-	4.8	-	-	-
CCCCn1c(N)c(N(CCOC)C(=O)c2cc(-c3ccccc3)nc3ccccc23)c(=O)[nH]c1=O	-	7.0	-	-	-
COC(=O)c1ccc(-c2nc(O)c(C)s2)cc1	-	-	-	-	-
O=C(Nc1ccc(-c2nc3cc(Cl)ccc3o2)cc1)C1CCCO1 (stereo unspecified)	-	-	12	-	-
CCOC(=O)C1(Cc2cccc(OC)c2)CCCN(C(=O)c2cc(CC(C)C)[nH]n2)C1 (stereo unspecified)	-	-	-	3.8	-
Cc1[nH]c2ccc(C(=O)Nc3ccncc3)cc2c1C	-	-	-	-	-
Cc1ccc(-c2noc(CSc3ccccc3)n2)cc1	-	-	12	3.9	-
Cc1cc(C)n(CCOc2ccc(Cl)cc2Cl)n1	-	-	-	-	-
CCOc1ccc(-n2c(SCC(=O)Nc3ccc(OCc4ccccc4)cc3)nnc2-c2ccc(Cl)cc2)cc1	-	.	-	-	-
CCCC(=O)NC(=S)Nc1nc(-c2ccc(OC)cc2)cs1	-	4.7	-	-	-
COc1ccccc1-c1cccc2[nH]c3c(c12)CCN1C(=O)[C@H]2[C@H](C)ON(C)[C@H]2C[C@@H]31	-	.	-	-	-
SMILES	hcDAF12 agonist	DAX1 inh-1	hgDAF12 agonist	DAX1 inh-2	ssDAF-12 act
COC(=O)[C@]12C[C@H](CC(=O)N3CCCC3)C(=O)N(Cc3ccco3)C1=C[C@H](COCc1ccccc1)O[C@@H]2C	-	.	-	-	-
CCOc1ccc(NC(=O)CCNS(=O)(=O)c2ccc3c(c2)oc(=O)n3C)cc1	5.9	-	-	-	-
COc1ccccc1N1CCN(/N=C/c2ccc(C(=O)O)cc2)CC1	-	-	11	-	-
CC(C)C[C@H](N)C(=O)N1CCC(C(=O)N[C@H](C(=O)NC(C)c2ccccc2)C(C)C)CC1 (stereo partly specified)	-	5.5	-	-	-
COC(=O)c1cc(S(=O)(=O)N2CCN(c3cccc(C(F)(F)F)c3)CC2)cn1C	-	.	-	-	-
O=C(Nc1ccc(N2CCCC2)c(Cl)c1)c1ccco1	-	-	12	-	-
O=C(Nc1ccc(Cl)cc1)c1cccs1	-	-	12	-	-
Cc1ccc(S(=O)(=O)c2nc(Nc3ccccc3N3CCOCC3)sc2Cl)cc1	-	-	-	-	-
Oc1[nH]c2ccccc2c1N=Nc1ccc(F)cc1	-	-	11.8	-	-
